From PubChem BioAssay (NCI)
Compounds without any hit were thinned out: in the full panel of roughly 83,000, 20% have a hit.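 Single-dose data. Exposure time 48 hours. Values below 10 considered active.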 A number with no mark means an inactive call. The source made the active and inactive calls.

Experiments:
Test in all cases: NCI-60 one-dose screen, 48 h (100 = growth as untreated, 0 = no growth, -100 = all killed)
Conditions in all cases: 10 µM unless noted
T-47D breast = test system: T-47D breast
BT-549 breast = test system: BT-549 breast
MDA-MB-435 melanoma = test system: MDA-MB-435 melanoma
SW-620 colon = test system: SW-620 colon
MCF7 breast = test system: MCF7 breast
HCT-116 colon = test system: HCT-116 colon
HCC-2998 colon = test system: HCC-2998 colon
KM12 colon = test system: KM12 colon

| SMILES | growth (T-47D breast) | growth (BT-549 breast) | growth (MDA-MB-435 melanoma) | growth (SW-620 colon) | growth (MCF7 breast) | growth (HCT-116 colon) | growth (HCC-2998 colon) | growth (KM12 colon) |
| --- | --- | --- | --- | --- | --- | --- | --- | --- |
| O=C1c2cccc(NCCN=Cc3ccccc3O)c2C(=O)c2c(NCCN=Cc3ccccc3O)cccc21 | 18% | 49% | 24.7% | 0.678% (active) | 3.69% (active) | 7.91% (active) | 2.57% (active) | – |
| COc1cc(/C=C/C(=O)CC(=O)/C=C/c2ccc(OC(=O)CCNC34CC5CC(CC(C5)C3)C4)c(OC)c2)ccc1OC(=O)CCNC12CC3CC(CC(C3)C1)C2 | 50.8% | -10.7% (active) | -31.2% (active) | 8.69% (active) | 17.8% | -0.854% (active) | 34.1% | – |
| O=C(COc1ccc(/C=C2\Oc3ccc4ccccc4c3C2=O)cc1)c1ccc([N+](=O)[O-])cc1 | 73.1% | 9.91% (active) | 104% | 98.5% | 15.6% | 74.1% | 95.5% | – |
| CCSc1nc(-c2cccs2)n2nc(-c3ccco3)cc2n1 | 43.1% | 113% | 111% | 102% | 32.9% | 94.8% | – | – |
| CC(=O)[C@H]1CC[C@H]2[C@@H]3C[C@H](C)C4=CC(=O)CC[C@]4(C)[C@H]3C(=O)C[C@]12C | 87.5% | 98% | 119% | 98.6% | 99.3% | 93.1% | – | – |
| O=C1N=C(N2CCOCC2)S/C1=C\c1cn(-c2ccccc2)nc1-c1ccccc1 | 62.4% | 53.8% | 65.3% | 98.8% | 81.5% | 64.4% | 100% | 96.4% |
| N#CC(C#N)C(C#N)C#N | 87.9% | 89.5% | 99.8% | 99.1% | 95.5% | 86.8% | 98.4% | 102% |
| C[C@]12CCC(=O)C=C1CCC1C2[C@@H](O)C[C@@]2(C)C1CC[C@]2(O)C(=O)COC(=O)CCC(=O)O (stereo partly drawn) | 114% | 100% | 96.3% | 113% | 102% | 106% | 98% | 109% |
| CCCCCCCCCCCCCCCCCC1=NC(C)(CO)CO1 (stereo not drawn) | 87.7% | 92.9% | 103% | 108% | 121% | 105% | 98.3% | 102% |
| CCOc1nc(-c2ccco2)n2nc(-c3ccco3)cc2n1 | 84% | 119% | 114% | 107% | 39.8% | 108% | 123% | 91.7% |
| O=C(Nc1ccc(Cl)cc1)Nc1nc2ccc(OC(F)(F)F)cc2o1 | 41.1% | 146% | 112% | 98.4% | 76.6% | 85% | 140% | 68.3% |
| CCCCCCCCCCCCCCCCNC(=O)Nc1ccc2ccccc2c1 | 108% | 97.4% | 103% | 94.2% | 94.5% | 101% | 109% | 111% |
| CCOC(=O)c1sc(NC(=O)COc2ccc(/C=C3\CCc4cc(OC)ccc4C3=O)cc2)nc1C | 86.6% | 51.8% | 87.1% | 99.5% | 112% | 105% | 104% | – |
| Cc1ccc(NC(=O)c2sc3nc4c(cc3c2N)C(=O)CCC4)cc1 | 94.7% | 86.4% | 14.6% | 67% | 67.7% | 91.7% | 80.2% | 56.7% |
| COc1cc(Cl)cc(-c2nn(-c3cccc(NC(=O)c4cc(C(F)(F)F)cc(C(F)(F)F)c4)c3)cc2-c2ccncc2)c1 | 53.4% | 96.8% | 80% | 86.2% | 57.8% | 35.2% | 78.3% | 55.5% |
| CN(C)c1ncnc2c1ncn2C1CCCCO1 (stereo not drawn) | 105% | 101% | 111% | 106% | 96.6% | 104% | 96.7% | 112% |

| SMILES | growth (T-47D breast) | growth (BT-549 breast) | growth (MDA-MB-435 melanoma) | growth (SW-620 colon) | growth (MCF7 breast) | growth (HCT-116 colon) | growth (HCC-2998 colon) | growth (KM12 colon) |
| --- | --- | --- | --- | --- | --- | --- | --- | --- |
| COc1ccc(CNC(=O)c2c(C)n([O-])c3cc(F)c(F)cc3[n+]2=O)cc1 | 67.8% | 80.3% | 106% | 71.1% | 55.9% | 97.8% | -73.5% (active) | 96.1% |
| CCCCN=C(N)c1ccc(OCCSCCOc2ccc(C(N)=NCCCC)cc2)cc1 | 26.3% | -3.76% (active) | 35.5% | 57.5% | 29.1% | 41.5% | 59% | 27% |
| COc1cc(/C=C/C(=O)CC(=O)/C=C/c2ccc(OC(=O)C3C4CC5CC(C4)CC3C5)c(OC)c2)ccc1OC(=O)C1C2CC3CC(C2)CC1C3 (stereo not drawn) | 99.4% | 108% | 112% | 113% | 110% | 93% | 98.8% | 107% |
| O=C1CSC(c2ccccc2Cl)N1c1nnc(Cn2nnc3ccccc32)o1 (stereo not drawn) | 50.5% | 98.9% | 93.4% | 93.2% | 86.8% | 60.1% | 86.4% | 77.1% |
| CC1CN(CC(O)c2ccc(Br)cc2)CCO1 (stereo not drawn) | 107% | 106% | 121% | 109% | 105% | 108% | 103% | 107% |
| CC1=C([Se]CC(OC(=O)[C@@H](CSSC(C)(C)C)NC(=O)C(C)(C)C)C(=O)NCCCCCC(=O)OCc2ccccc2)C(=O)c2ccccc2C1=O (stereo partly drawn) | 17.9% | -64.2% (active) | 14.2% | 9.84% (active) | 30.3% | -18% (active) | -63.9% (active) | – |
| O=C1C(=O)/C(=C/c2ccccc2)CCCCCC/C1=C/c1ccccc1 | 47.6% | 16.4% | -41.8% (active) | -19.1% (active) | 6.04% (active) | -23.7% (active) | -22.3% (active) | -23.6% (active) |
| COc1cccc(CCN2C(=O)CCC3=C2CCC3=O)c1 | 102% | 101% | 107% | 119% | 103% | 97.7% | 104% | – |
| COC(=O)C1(NC(=O)CNC(=O)OCc2ccccc2)CCCC1 | 113% | 99.1% | 106% | 104% | 93.9% | 99.9% | 108% | 108% |
| N#Cc1ncc(-c2ccc(C(F)(F)F)cc2)c(NC2CCCCCC2)n1 | 7.65% (active) | 49.5% | 8.67% (active) | 19.9% | 14% | 15.6% | 73.2% | 22.3% |
| CCCCCc1c(C)[nH]c(/C=C2\N=C(c3ccc[nH]3)C=C2OCc2ccccc2)c1C | -77.7% [100 µM] (active) | -94.6% [100 µM] (active) | -93.9% [100 µM] (active) | -34.7% [100 µM] (active) | -73% [100 µM] (active) | -94.7% [100 µM] (active) | -87.8% [100 µM] (active) | -80.9% [100 µM] (active) |
| COc1ccc2nc(NC(=O)CN3CCn4c(nnc4C(F)(F)F)C3)sc2c1 | 95% | 96% | 90% | 94.5% | 69.6% | 99.4% | 103% | 79.3% |
| C[C@H]1c2cccc(O)c2C(O)=C2C(=O)[C@]3(O)C(O)=C(C(N)=O)C(=O)[C@@H](N(C)C)[C@@H]3[C@@H](O)[C@@H]21 | 53.1% | 33.8% | 50.7% | 65.9% | 58.9% | 18.6% | 27.1% | 54.1% |
| O=C(O)CCC(=O)OC[C@@H](NC(=O)C(Cl)Cl)[C@H](O)c1ccc([N+](=O)[O-])cc1 | 95% | 89.6% | 101% | 108% | 97.2% | 92.3% | 100% | 103% |
| COc1ccc2nc(-c3ccc(Cl)cc3)cc(-c3nnc(SCC(=O)Nc4ccc(C(C)=O)cc4)n3-c3ccccc3)c2c1 | 87.2% | 87.5% | 100% | 108% | 100% | 100% | 97.7% | 95.3% |
